Results filed as inconclusive are left out. Where a call stands in place of a potency, no number is given. A number with no mark means an inactive call. Calls of active or inactive are those of the source. The call rests on the fitted dose curve; in most records, active means well fitted curve in the direction sought with a large enough effect; inconclusive means small, poorly fitted or top-dose-only effect, or another doubt; inactive means no such curve, though single readings can be large; an effect the other way counts as inactive or inconclusive.
Target: Cytochrome P450 3A7 (Homo sapiens) (UniProt P24462)
Test: Cytochrome P450 family 3 subfamily A member 7 (CYP3A7) small molecule antagonists: luciferase biochemical qHTS assay (AID 1963596)
Conditions: P450-Glo CYP3A7 enzyme luminescence, 1 h; series mostly up to 57.4 µM
In short: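 P450-Glo luminescent assay: CYP3A7 enzyme converts a proluciferin substrate to luciferin, detected by luciferase reagent; light proportional to activity. Compounds in DMSO preincubated 10 min with enzyme-substrate mix at room temperature, then NADPH regeneration added for 1 h.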
Further: nearly all actives have a fitted effect of over 40% in size.

Sequence of Cytochrome P450 3A7 (Homo sapiens) (P24462 whole entry, looked up): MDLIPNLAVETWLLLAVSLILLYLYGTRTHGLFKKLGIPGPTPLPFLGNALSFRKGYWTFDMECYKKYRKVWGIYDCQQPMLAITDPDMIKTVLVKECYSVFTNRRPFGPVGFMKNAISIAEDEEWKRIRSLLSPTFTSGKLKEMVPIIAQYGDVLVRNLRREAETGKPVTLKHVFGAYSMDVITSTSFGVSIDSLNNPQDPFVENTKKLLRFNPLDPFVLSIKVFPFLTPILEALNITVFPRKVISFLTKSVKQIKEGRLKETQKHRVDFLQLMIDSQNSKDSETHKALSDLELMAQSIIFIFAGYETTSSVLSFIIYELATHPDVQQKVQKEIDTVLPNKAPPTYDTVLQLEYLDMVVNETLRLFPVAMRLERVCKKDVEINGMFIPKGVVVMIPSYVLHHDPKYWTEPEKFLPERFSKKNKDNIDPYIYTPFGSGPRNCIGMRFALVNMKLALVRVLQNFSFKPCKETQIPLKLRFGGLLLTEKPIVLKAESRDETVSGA

Compound	Potency
CC(C)N=C(N)/N=C(\N)Nc1ccc(Cl)cc1	inactive
CCNCc1nc2c(N)nc3ccccc3c2n1CC(C)(C)O	inactive
O=C(NCC(=O)N1CC[C@H](NC2CCC(O)(c3ccc(-c4ncccn4)cn3)CC2)C1)c1cccc(C(F)(F)F)c1 (some centres undefined)	inactive
N#Cc1cccc(-c2c[nH]c3ncnc(N4CCOCC4)c23)c1	inactive
CN1C(=O)c2ccccc2C1=O	inactive
CCOC(N)=O	inactive
Oc1c(I)cc(Cl)c2cccnc12	inactive
COc1c(N2C[C@@H]3CCCN[C@@H]3C2)c(F)cc2c(=O)c(C(=O)O)cn(C3CC3)c12	inactive
CN(C)CCCO[C@@H]1[C@H]2OC(C)(C)O[C@H]2O[C@@H]1C(O)CO (some centres undefined)	inactive
CO[C@@]1(NC(=O)Cc2cccs2)C(=O)N2C(C(=O)O)=C(COC(N)=O)CS[C@@H]21	inactive
Nc1nc(N)c2nc(-c3ccccc3)c(N)nc2n1	inactive
CO/N=C(/C(=O)N[C@@H]1C(=O)N2C(C(=O)O)=C(Cn3nnc(C)n3)CS[C@H]12)c1csc(N)n1	inactive
CC1(C)S[C@@H]2[C@H](NC(=O)C(c3ccccc3)S(=O)(=O)O)C(=O)N2[C@H]1C(=O)O (some centres undefined)	inactive

Test system: not listed separately
Test: Viability qHTS for spleen associated tyrosine kinase inhibitor (SYKi) naive MV4-11 cells (AID 1963823); further: potency means the concentration at half of the fitted maximal effect
Conditions: MV4-11 AML viability, CellTiter-Glo luminescence, 72 h; series mostly up to 45 µM
In short: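 Compounds were dispensed acoustically onto plates, MV4-11 cells (SYKi-naive) added at 500 per well, and plates incubated 72 hr at 37 C. CellTiter-Glo was added and luminescence measured after 10 min.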

Compound	Potency	viability (% of control)
COC1=CC(=O)O[C@@H](/C=C/c2ccccc2)[C@@H]1O	inactive	
COc1ccc(-c2c(C)c(C(=O)NN3CCCCC3)nn2-c2ccc(Cl)cc2Cl)cc1	16400 nM (active)	
CCc1c(-c2ccccc2)c(-c2ccccc2)nn1-c1ccccc1-c1cccc(OCC(=O)O)c1	inactive	
CC(=O)O[C@H]1C[C@@](O)(C(C)C)C2[C@@H](OC(=O)c3ccc(O)cc3)C[C@@]3(C)O[C@H]3C[C@]21C (some centres undefined)	inactive	
COc1cc(/C=C/C(=O)O)ccc1O[C@@H]1O[C@H](CO)[C@@H](O)[C@H](O)[C@H]1O[C@@H]1OC[C@](O)(CO)[C@H]1O	inactive	
Cc1cn2cc(CC(=O)N3CCC4(CC3)CN(Cc3ccc(-n5nccn5)cc3Cl)C4)nc2s1	16400 nM (active)	
CC(C)(C)NC(=O)[C@H]1CC[C@H]2[C@@H]3CC[C@H]4NC(=O)CC[C@]4(C)[C@H]3CC[C@]12C	inactive	
Nc1ncnc2c1c(-c1ccc(Oc3ccccc3)cc1)nn2[C@@H]1CCCNC1	206 nM (active)	
CC1=CC(=O)CC(C)(C)C1CCC(C)OC1OC(COC(=O)c2cc(O)c(O)c(O)c2)C(O)C(O)C1O (centres undefined)	inactive	
CC12CCC(OC3OC(CO)C(O)C(OC4OC(CO)C(O)C(O)C4O)C3O)CC1=CCC1C2CCC2(C)/C(=C3/COC(=O)C3)CCC12O (centres undefined)	inactive	
O=S(=O)(c1ccc(S(=O)(=O)n2cnc3ccccc32)cc1)N1CCCCCC1	inactive	
CC1(C)CC[C@]2(C(=O)O)[C@H](O)C[C@]3(C)C(=CCC4[C@@]5(C)CC[C@H](O[C@@H]6O[C@H](CO[C@@H]7OC[C@H](O)[C@H](O)[C@H]7O[C@@H]7OC[C@H](O)[C@H](O)[C@H]7O)[C@@H](O)[C@H](O)[C@H]6O)C(C)(C)C5CC[C@]43C)[C@@H]2C1 (some centres undefined)		57.5% [at 9.25 µM]
COc1cc(C(=O)NC2CCN(C)CC2)c(F)cc1Nc1ncc2c(n1)N(C1CCCC1)CC(F)(F)C(=O)N2C	20.6 nM (active)	
COc1cc2c(cc1NS(=O)(=O)c1ccc(Br)cc1C)n(C)c(=O)n2C	2310 nM (active)	
O=S(=O)(O)c1ccc(Nc2ncnc3c2ncn3[C@@H]2O[C@H](CO)[C@@H](O)[C@H]2O)cc1	inactive	
CC(C)C[C@H](CC(=O)NO)C(=O)N[C@@H](Cc1ccc2ccccc2c1)C(=O)N[C@@H](C)C(=O)NCCN	inactive	
O=C(Nc1nc2cc(C(F)(F)F)cc(NC3CC3)n2n1)c1cccnc1	3660 nM (active)	
CC(=O)O[C@H](C[C@@H](C)[C@H]1C(=O)[C@H](O)[C@@]2(C)[C@@H]3CCC4C(C)(C)[C@@H](O[C@@H]5OC[C@H](O)[C@H](O)[C@H]5O)CC[C@@]45C[C@@]35CC[C@]12C)[C@@H]1OC1(C)C (some centres undefined)	inactive	
C=C1[C@H](OC(C)=O)[C@H]2[C@@H](OC(C)=O)C(C)C[C@]2(OC(C)=O)C(=O)[C@H](C)/C=C/C(C)(C)C(=O)[C@H](OC(=O)C(C)C)[C@H]1OC(C)=O (some centres undefined)	inactive	
COC(=O)Cn1nc(-c2cccc(OC)c2)c2ccccc21	inactive	
O=C(OCC(O)CO[C@@H]1O[C@H](C(=O)O)[C@@H](O)[C@H](O)[C@H]1O)c1ccccc1 (some centres undefined)	inactive	

Reference: PubChem BioAssay (NCATS)
